# An excerpt weighted towards active compounds, which were near 9.2% of everything screened.
# ELG1 genotox = genotoxicity induction in ELG1-luciferase HEK293T cells. HEK293T ELG1-luciferase reporter, luminescence, 16 h. Potency, µM (highest dose often 46 µM), inactives show top-dose activity change, positive = activation, usual class: activators. 1.3% of 330,000 active; further: % of control where 0% means no effect; nearly all actives have a fitted effect of over 60% in size
#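 Screening used a luciferase reporter fused to human ELG1 in HEK293T cells. Luminescence was read on a CCD plate imager after 16 hr exposure and 30 min ONE-Glo incubation.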
# SMN2 splice up = SMN2 splice variant enhancement | HEK293 SMN2-luciferase splicing reporter, luminescence, 30-36 h | Potency, µM (top dose mostly 46.1 µM), for inactives: at the top dose activity change, positive = activation, hits mostly activators | 2.8% of 210,000 active | AID 1458; further: % of control where 0% means no effect; nearly all actives have a fitted effect of over 55% in size
#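 HEK293 cells carry an SMN2 minigene-luciferase reporter in which exon 7 inclusion puts luciferase in frame. Cells were seeded at 2000 cells/well, attached for 10-12 hours, then exposed to compounds for 30-36 hours at 37C before ONE-Glo luminescence.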
# Rab9 promoter act = activates the Rab9 promoter. Huh7 Rab9 promoter-luciferase reporter, luminescence, 24 h. Potency, µM (highest dose often 9.22 µM), inactives show at the top dose activation, negative = inhibition, most hits filed as activators. 2.8% of 320,000 active. AID 485297; further: % of control where 0% means no effect; nearly all actives have a fitted effect of over 60% in size
#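 Luminescence from Amplite-detected luciferase (10 minutes, ambient) reports Rab9 promoter activation. Before that, stable Rab9-luciferase Huh7 cells (1500/well, reduced-serum OP-MEM I plus 10% FBS) were exposed to compound for 24 hours at 37C.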
# FLuc counter = counter-screen for miR-21 project: firefly luciferase inhibitors or activators; P08659; purified FLuc, Km substrates, luminescence inhibition; Potency, µM (doses to about 57.5 µM), for inactives: top-dose activity change, negative = inhibition, hits mostly inhibitors; 6.9% of 360,000 active; AID 588342;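 further: plate controls were vehicle for no effect and reference inhibitor for full effect; nearly all actives have a fitted effect of over 55% in size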
# Target sequence (P08659 whole entry, looked up): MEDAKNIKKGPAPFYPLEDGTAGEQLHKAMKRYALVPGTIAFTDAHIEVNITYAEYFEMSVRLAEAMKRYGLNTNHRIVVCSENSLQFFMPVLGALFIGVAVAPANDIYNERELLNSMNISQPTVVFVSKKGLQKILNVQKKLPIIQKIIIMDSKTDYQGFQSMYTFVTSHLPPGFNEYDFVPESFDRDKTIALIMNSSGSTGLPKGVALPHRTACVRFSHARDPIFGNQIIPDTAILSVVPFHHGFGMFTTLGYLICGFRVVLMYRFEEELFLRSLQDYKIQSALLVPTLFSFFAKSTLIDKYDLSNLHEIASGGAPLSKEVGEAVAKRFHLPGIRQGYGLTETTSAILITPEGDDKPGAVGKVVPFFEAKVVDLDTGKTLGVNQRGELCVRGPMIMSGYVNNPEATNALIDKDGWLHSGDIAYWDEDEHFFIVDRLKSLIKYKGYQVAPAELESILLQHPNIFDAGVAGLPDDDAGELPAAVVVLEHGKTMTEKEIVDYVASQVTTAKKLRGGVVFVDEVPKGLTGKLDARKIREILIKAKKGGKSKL
#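 Biochemical qHTS of compounds, final roughly 60 µM downward over six points, against 10 nM purified firefly luciferase using Km concentrations of substrates (10 uM D-luciferin, 10 uM ATP) in Tris acetate pH 7.5 buffer; luminescence output.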
# NPC1 prom act = activates the NPC1 promoter. Huh7 NPC1 promoter luciferase reporter, 24 h. Potency, µM (series often up to 9.22 µM), without a hit: at the highest dose activation, hits mostly activators. 2.4% of 320,000 active. AID 485313; further: % of control where 0% means no effect; nearly all actives have a fitted effect of over 60% in size
#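 Readout is luciferase luminescence, reflecting NPC1 promoter activation in stably transfected Huh7 cells after 24 h compound exposure at 37 °C in reduced-serum medium with 10% FBS.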
# ELG1 repair inh = blocks ELG1-dependent DNA repair in HEK293T cells. HEK293T ELG1-luciferase reporter, luminescence, 16 h; DNA damage induced by 5-fluorouridine. Potency, µM (series often up to 46.1 µM), without a hit: at the highest dose activity change, negative = inhibition, most hits filed as inhibitors. 2.3% of 330,000 active; further: on the % scale 0 is the no-effect control and ±100 the full control effect; nearly all actives have a fitted effect of over 55% in size
#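 In this reporter screen, reduction of luminescence relative to DMSO vehicle indicated activity. Compounds and 5-fluorouridine were added together to 2,000 cells per well, incubated for 16 hr at 37 °C, then developed with ONE-Glo.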
# * = called active by the depositor; u = inconclusive; x = no result shown; [ ] = another dose, or the depositor's remark. The call rests on the fitted dose curve; in most records, active means well fitted curve in the direction sought with a large enough effect; inconclusive means small, poorly fitted or top-dose-only effect, or another doubt; inactive means no such curve, though single readings can be large; an effect the other way counts as inactive or inconclusive. Potency means the concentration at half of the fitted maximal effect.
SMILES,ELG1 genotox,SMN2 splice up,Rab9 promoter act,FLuc counter,NPC1 prom act,ELG1 repair inh
Cc1cc(C)c(S(=O)(=O)Nc2ccc(O)c(Sc3ncn[nH]3)c2)cc1C,-7%,x,9%,-5%,1%,-8%
CCOC(=O)c1ccc(NC(=O)c2c(NCc3sccc3C)sc3c2CCC(C)C3)cc1 (stereo not given),x,x,x,-2%,x,x
COc1cc(C(=O)Nc2cccc(-c3nnc(-c4ccco4)o3)c2)ccc1OC(C)=O,-6%,0%,-1%,15µM*,0%,u
COc1c(C)cccc1C(=O)Nc1ccc(Cl)c(-c2nc3cc(C)ccc3o2)c1,x,-21%,x,u,x,x
COc1ccc(NC(=O)Cn2c(C)c3cnn(-c4ccccc4)c(=O)c3c2C)c(OC)c1,x,13%,x,0%,x,x
O=C(COC(=O)c1ccc([N+](=O)[O-])cc1)NC12CC3CC(CC(C3)C1)C2,0%,x,x,x,x,0%
CCOC(=O)C1=C(C)Nc2ccccc2N=C1NC(=O)c1oc2ccccc2c1COC,-9%,x,-6%,6%,-5%,11µM*
Cc1ccc(CNC(=O)CCc2nnc3n(C)c(=O)c4sccc4n23)cc1,x,-1%,x,-4%,x,x
CCc1nn(CC(=O)N2CCN(c3cccc(C)c3C)CC2)c(=O)c2cc3sccc3n12,x,0%,x,-3%,x,x
COc1ncc2nc(-c3cc(F)cc(F)c3)c(=O)n(C[C@H]3CCCO3)c2n1,x,8%,x,x,x,x
Cc1ccc(NC(=O)c2c(C)nn(-c3ccccc3)c2Cl)cc1,9%,28%,24%,15µM*,12%,u
CCOC(=O)c1cc2ccc3ccccc3c2oc1=O,4%,x,0%,-15%,-10%,0%
Cc1cc(C)cc(OCC(=O)Nc2cccc(C(=O)O)c2)c1,27%,u,u,15µM*,u,u
COc1ccc(NC(=O)c2cccc(N3C(=O)c4cccc([N+](=O)[O-])c4C3=O)c2)cc1,12%,x,13%,8.5µM*,-3%,u
COc1ccc(/C=C/C(=O)NC(=S)N2CCOCC2)cc1,u,x,1.6µM*,11µM*,3.5µM*,u
CCc1nnc(NC(=O)CSc2nnc(C)n2-c2ccc(C)cc2)s1,-5%,-3%,-3%,4%,0%,-13%
CCOc1ccc(C(=O)Nc2ccc3c(c2)OCCO3)cc1,2.3µM*,x,0.4µM*,2.1µM*,0.5µM*,u
CCCc1nnc(NC(=O)CC(=O)Nc2ccccc2C(=O)O)s1,1%,-11%,-1%,19µM*,24%,u
Cn1cc(SCC(=O)Nc2nccs2)c2ccccc21,21µM*,11µM*,u,12µM*,u,u
CCOc1ccc(C(=O)Nc2nnn(CC)n2)cc1,10µM*,x,4µM*,12µM*,4µM*,u
O=C(Cn1nnc(-c2ccccc2F)n1)N1CCCCC1,u,x,2.5µM*,u,3.2µM*,u
CCOC(=O)Cc1c(C)nc2cc(-c3ccc(C(C)(C)C)cc3)[nH]n2c1=O,u,-5%,10%,11µM*,1%,u
CCOCCCNC(=O)CN1CCN(S(=O)(=O)c2ccc3c(c2)CCC3)CC1,-3%,x,-2%,2%,3%,u
Cc1ccccc1NC(=O)Cn1nc(C(=O)O)c2ccccc2c1=O,1%,x,-2%,-1%,-4%,2%
COc1ccccc1Cn1c(C2CC(=O)N(c3ccccc3OC)C2)nc2ccccc21 (stereo not given),x,x,x,-2%,x,x
SMILES,ELG1 genotox,SMN2 splice up,Rab9 promoter act,FLuc counter,NPC1 prom act,ELG1 repair inh
CC(=O)Nc1ccc(S(=O)(=O)NCc2cccn2Cc2cccc(C)c2)cc1,x,x,x,-2%,x,x
Clc1ccccc1CNc1ncnc2c1c(-c1ccccc1)cn2-c1ccccc1,x,x,x,-2%,x,x
CN(C1CCCCC1)C(CNS(=O)(=O)c1ccc(Cl)cc1)c1ccccc1 (stereo not given),0%,x,-3%,0%,-1%,10%
O=[N+]([O-])c1cc(-c2nnc(Nc3ccccc3)c3ccccc23)ccc1N1CCOCC1,-5%,-15%,-13%,-4%,-4%,18µM*
COC(=O)c1sc(NC(=S)NC(=O)c2ccccc2)nc1C,u,-4%,2.5µM*,4.8µM*,u,u
CC(Oc1ccc2c3c(c(=O)oc2c1)CCCC3)C(=O)NCc1ccncc1 (stereo not given),-6%,x,1%,-6%,-1%,u
CCC(=O)N1c2ccccc2C(N(C(=O)CC)c2ccccc2)CC1C (stereo not given),23µM*,x,-2%,-2%,-1%,u
COc1ccc(CNC(=O)CCCn2c(=O)c3cccn3c3ccc(F)cc32)cc1OC,x,x,x,-12%,x,x
O=C(O)Cc1sc(Nc2ccccc2Cl)nc1-c1ccccc1,x,69%,x,3.4µM*,x,x
O=C(CSc1nnnn1-c1ccccc1)NC(=O)Nc1ccc2c(c1)OCCO2,u,u,u,19µM*,u,u
CCN(CC)c1ccc2cc(NC(=O)CCC(=O)O)c(=O)oc2c1,-12%,-55%,-28%,6.7µM*,-23%,0%
Nc1ccc2nc3c(=O)n(C4CCCCC4)c(=O)[nH]c3nc2c1,u,x,u,12µM*,u,u
O=C(Nc1ccccc1C(F)(F)F)c1noc2c1CCCCC2,x,11µM*,x,2.7µM*,x,x
Oc1cc(NCCc2cccnc2)cc2cccnc12,-8%,x,-36%,-2%,-32%,23µM*
Cn1c(=O)c2sccc2n2c(CCCC(=O)Nc3ccc(Oc4ccccc4)cc3)nnc12,x,x,x,-19%,x,x
COc1cc(/C=C2\C(=O)NN(c3ccccc3)C2=O)cc([N+](=O)[O-])c1O,7%,3%,9%,u,-4%,1%
O=C(Nc1ccon1)c1ccc(Cl)s1,-4%,7%,0%,-3%,13%,-11%
COc1ccc(C2CC(=O)N(CC(=O)Nc3cc(C)ccc3C)c3ccccc3S2)cc1 (stereo not given),x,-4%,x,5%,x,x
O=C(N/N=C/c1cccnc1)c1ccc(O)cc1,2%,x,3%,u,12%,28%
CCc1ccc(N2CCn3c2nc2c3c(=O)n(CCc3ccccc3)c(=O)n2C)cc1,x,x,x,-6%,x,x
COc1ccccc1CNC(=O)CCn1c(=O)c2ccccc2n(CC(=O)Nc2ccc(C)cc2)c1=O,x,4%,x,-7%,x,x
[O-]/[N+](=C\c1ccccc1)c1ccc(Br)cc1,u,x,-1%,u,2%,u

# Screening results: PubChem BioAssay, National Center for Advancing Translational Sciences (NCATS)
